The campaign covered roughly 2,700 compounds. About 160 (5.9%) showed an effect of 50% or more. Shown is part of a subset that was picked to be rich in strong results.
Biological target: Nonstructural protein 3 (Zika virus) (UniProt A0A024AXB9)
[1] = PRVABC59, Concentration 15.0 uM, Number of replicates 1.0
[2] = PRVABC59, Concentration 50.0 uM, Number of replicates 1.0

Chain of Nonstructural protein 3 (Zika virus) (A0A024AXB9 as listed by the source): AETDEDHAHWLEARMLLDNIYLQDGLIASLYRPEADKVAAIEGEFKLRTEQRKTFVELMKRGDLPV

## CN(C(=O)c1cc(Cl)ccc1NS(=O)(=O)c1ccc(Oc2ccccc2Cl)cc1)[C@H]1CS(=O)(=O)C[C@@H]1O
[1]
  inhibition: 1.21%

## Cc1cc(CO)c2cccc(C[C@H](NC(=O)c3cc(C(=O)O)[nH]n3)C(=O)O)c2n1
PRVABC59, Concentration 49.95 uM, Number of replicates 2.0, Standard deviation 1.6911148062176817 %
  inhibition: 1.37%
PRVABC59, Concentration 99.9 uM, Number of replicates 2.0, Standard deviation 1.9620942703325182 %
  inhibition: 8.92%

## O=Cc1ccc(N2CCC(C(=O)Nc3ccc(C(F)(F)F)cc3[N+](=O)[O-])CC2)cc1
[2]
  inhibition: 22.3%

## O=C(c1cc(Cl)ccc1NS(=O)(=O)c1ccc(Oc2ccccc2Cl)cc1)N1CCC(c2nc3ccccc3[nH]2)CC1
[1]
  inhibition: 20.5%

## Cc1cc(CO)c2cccc(CC(=O)Nc3ccc(C(=O)O)o3)c2n1
PRVABC59, Concentration 49.95 uM, Number of replicates 2.0, Standard deviation 1.3790313962849292 %
  inhibition: 42.9%
PRVABC59, Concentration 99.9 uM, Number of replicates 2.0, Standard deviation 0.49288480262410383 %
  inhibition: 40.6%

## Cc1cc(CO)c2cccc(Cc3ccccc3C(=O)Nc3nonc3C(N)=O)c2n1
PRVABC59, Concentration 49.95 uM, Number of replicates 2.0, Standard deviation 0.12584307180819165 %
  inhibition: -4.45%
PRVABC59, Concentration 99.9 uM, Number of replicates 2.0, Standard deviation 0.39850300453014226 %
  inhibition: -1.53%

## Cc1cc(CO)c2cccc(CC(=O)Nc3nonc3C(N)=O)c2n1
PRVABC59, Concentration 49.95 uM, Number of replicates 2.0, Standard deviation 0.05598719921229546 %
  inhibition: 82%
PRVABC59, Concentration 99.9 uM, Number of replicates 2.0, Standard deviation 1.0790078750483718 %
  inhibition: 86.1%

## Cc1cc(CO)c2cccc(CC(=O)N[C@@H](CCC(N)=O)C(=O)O)c2n1
PRVABC59, Concentration 49.95 uM, Number of replicates 2.0, Standard deviation 0.13741625923449508 %
  inhibition: 69.6%
PRVABC59, Concentration 99.9 uM, Number of replicates 2.0, Standard deviation 0.11197439842459092 %
  inhibition: 81.6%

## Cc1cc(CO)c2cccc(CC(=O)Nc3cccc(C(N)=O)c3)c2n1
PRVABC59, Concentration 49.95 uM, Number of replicates 2.0, Standard deviation 0.035627236808440856 %
  inhibition: 58.9%
PRVABC59, Concentration 99.9 uM, Number of replicates 2.0, Standard deviation 0.025447255606513557 %
  inhibition: 72.8%

## Cc1cc(CO)c2cccc(Cc3cccc(C(=O)NCC(N)=O)c3)c2n1
PRVABC59, Concentration 49.95 uM, Number of replicates 2.0, Standard deviation 1.0591786257609663 %
  inhibition: -5.74%
PRVABC59, Concentration 99.9 uM, Number of replicates 2.0, Standard deviation 0.9490662751035868 %
  inhibition: -1.72%

## Cc1cc(CO)c2cccc(Cc3cccc(C(=O)N[C@@H](CCC(N)=O)C(=O)O)c3)c2n1
PRVABC59, Concentration 49.95 uM, Number of replicates 2.0, Standard deviation 1.9977585963676485 %
  inhibition: 14.4%
PRVABC59, Concentration 99.9 uM, Number of replicates 2.0, Standard deviation 0.9280938346971718 %
  inhibition: 36%

## Cc1cc(CO)c2cccc(Cc3ccccc3C(=O)N[C@@H](CCC(N)=O)C(=O)O)c2n1
PRVABC59, Concentration 49.95 uM, Number of replicates 2.0, Standard deviation 1.0696657731948411 %
  inhibition: -4.71%
PRVABC59, Concentration 99.9 uM, Number of replicates 2.0, Standard deviation 0.7655451252044032 %
  inhibition: 0.649%

## Cc1cc(CO)c2cccc(Cc3ccccc3C(=O)Nc3cccc(C(N)=O)c3)c2n1
PRVABC59, Concentration 49.95 uM, Number of replicates 2.0, Standard deviation 0.5610502494199251 %
  inhibition: -2.71%
PRVABC59, Concentration 99.9 uM, Number of replicates 2.0, Standard deviation 0.1363299663609753 %
  inhibition: 0.693%

## Cc1cc(CO)c2cccc(Nc3nonc3C(N)=O)c2n1
PRVABC59, Concentration 49.95 uM, Number of replicates 2.0, Standard deviation 1.4175935710362748 %
  inhibition: 4.15%
PRVABC59, Concentration 99.9 uM, Number of replicates 2.0, Standard deviation 2.0633301575187155 %
  inhibition: 4.07%

## Cc1cc(CO)c2cccc(Cc3cccc(C(=O)Nc4cccc(C(N)=O)c4)c3)c2n1
PRVABC59, Concentration 49.95 uM, Number of replicates 2.0, Standard deviation 0.1992514179713741 %
  inhibition: -3.36%
PRVABC59, Concentration 99.9 uM, Number of replicates 2.0, Standard deviation 0.4299637092619174 %
  inhibition: -0.56%

## Cc1cc(CO)c2cccc(Cc3cccc(C(=O)Nc4nonc4C(N)=O)c3)c2n1
PRVABC59, Concentration 49.95 uM, Number of replicates 2.0, Standard deviation 1.609742570683987 %
  inhibition: 20.1%
PRVABC59, Concentration 99.9 uM, Number of replicates 2.0, Standard deviation 0.8074931564941592 %
  inhibition: 55.3%

## O=C(Nc1nc2[nH]cnc2c(=O)[nH]1)c1cc(Cl)ccc1NS(=O)(=O)c1ccc(Oc2ccccc2Cl)cc1
[1]
  inhibition: 21.9%

## CN(C)Cc1ccc(NCc2ccc(N3CCN(C)CC3)cc2)nc1
PRVABC59, Concentration 49.5 uM, Number of replicates 2.0, Standard deviation 0.4640657991367188 %
  inhibition: -2.39%
PRVABC59, Concentration 99.01 uM, Number of replicates 2.0, Standard deviation 0.7284754441158133 %
  inhibition: -1.05%
PRVABC59, Concentration 198.0 uM, Number of replicates 2.0, Standard deviation 0.8166119221974307 %
  inhibition: 1.21%

## O=Cc1ccc(N2CCC(C(=O)Nc3c(Cl)cccc3[N+](=O)[O-])CC2)cc1
[2]
  inhibition: 21.7%

## CN1CCN(c2ccc(CNS(=O)(=O)c3ccc(C(N)=O)cc3)cc2)CC1
PRVABC59, Concentration 49.5 uM, Number of replicates 2.0, Standard deviation 3.1298940912505486 %
  inhibition: -2.93%
PRVABC59, Concentration 99.01 uM, Number of replicates 2.0, Standard deviation 2.0491409994990377 %
  inhibition: -9.18%

## CC(C)N(Cc1cnn(C)c1)C(=O)c1cc(Cl)ccc1NS(=O)(=O)c1ccc(Oc2ccccc2Cl)cc1
[1]
  inhibition: 21.9%

## CN(C(=O)c1cc(Cl)ccc1NS(=O)(=O)c1ccc(Oc2ccccc2Cl)cc1)[C@H]1CCN(Cc2ccccc2)C1
[1]
  inhibition: 18.4%

## CCc1cccc2[nH]c(C(=O)N3C[C@H](n4cc(CO)nn4)CCC3(C)C)cc12
PRVABC59, Concentration 49.5 uM, Number of replicates 2.0, Standard deviation 1.345657751466366 %
  inhibition: 1.61%
PRVABC59, Concentration 99.01 uM, Number of replicates 2.0, Standard deviation 0.921351350459793 %
  inhibition: 4.33%
PRVABC59, Concentration 198.0 uM, Number of replicates 2.0, Standard deviation 1.6164058188461652 %
  inhibition: 5.38%

## O=C(NCC[C@H](O)c1ccccc1)c1cc(Cl)ccc1NS(=O)(=O)c1ccc(Oc2ccccc2Cl)cc1
[1]
  inhibition: 38.9%

## COc1ccc(S(=O)(=O)N[C@H]2CC[C@H](C(=O)Nc3nc4ccccc4s3)CC2)cc1
PRVABC59, Concentration 49.5 uM, Number of replicates 2.0, Standard deviation 1.516279405300169 %
  inhibition: 4.79%
PRVABC59, Concentration 99.01 uM, Number of replicates 2.0, Standard deviation 2.0429029287446374 %
  inhibition: 5.82%
PRVABC59, Concentration 198.0 uM, Number of replicates 2.0, Standard deviation 2.7145967477005732 %
  inhibition: 5.18%

## O=Cc1ccc(N2CCC(C(=O)N3CCC[C@H]3c3cccc(F)c3)CC2)cc1
[2]
  inhibition: 24.6%

## Cc1cc(CO)c2cccc(NC(=O)CNC3CC3)c2n1
PRVABC59, Concentration 49.95 uM, Number of replicates 2.0, Standard deviation 1.7513317050958486 %
  inhibition: 17.8%
PRVABC59, Concentration 99.9 uM, Number of replicates 2.0, Standard deviation 1.7111876748261923 %
  inhibition: 28.9%

## Cc1cc(CO)c2cccc(NC(=O)C3CCN(C)CC3)c2n1
PRVABC59, Concentration 49.95 uM, Number of replicates 2.0, Standard deviation 2.9039680698338874 %
  inhibition: 1.89%
PRVABC59, Concentration 99.9 uM, Number of replicates 2.0, Standard deviation 2.0814932575907883 %
  inhibition: 29.5%

## Cc1cc(CO)c2cccc(NC(=O)[C@@H]3C[C@@H](O)CN3)c2n1
PRVABC59, Concentration 49.95 uM, Number of replicates 2.0, Standard deviation 2.1728568355691875 %
  inhibition: 17%
PRVABC59, Concentration 99.9 uM, Number of replicates 2.0, Standard deviation 5.153634365263829 %
  inhibition: 23.7%

## Cc1cc(CO)c2cccc(NC(=O)[C@@H]3CCCC[C@H]3C(=O)O)c2n1
PRVABC59, Concentration 49.95 uM, Number of replicates 2.0, Standard deviation 1.6258787445174738 %
  inhibition: 3.41%
PRVABC59, Concentration 99.9 uM, Number of replicates 2.0, Standard deviation 1.31977157857946 %
  inhibition: 10.8%

## Cc1cc(CO)c2cccc(CC(=O)N3CCC(CN)CC3)c2n1
PRVABC59, Concentration 49.95 uM, Number of replicates 2.0, Standard deviation 0.5547725606279245 %
  inhibition: 25.3%
PRVABC59, Concentration 99.9 uM, Number of replicates 2.0, Standard deviation 0.00508999060096365 %
  inhibition: 39.1%

## Cc1cc(CO)c2cccc(NC(=O)C3CCC(CN)CC3)c2n1 (stereo not drawn)
PRVABC59, Concentration 49.95 uM, Number of replicates 2.0, Standard deviation 1.4301713707436838 %
  inhibition: 93.7%
PRVABC59, Concentration 99.9 uM, Number of replicates 2.0, Standard deviation 0.5018131910126516 %
  inhibition: 92.3%

## Cc1cc(CO)c2cccc(NC(=O)C3CNC3)c2n1
PRVABC59, Concentration 99.9 uM, Number of replicates 2.0, Standard deviation 0.20878200053144555 %
  inhibition: -2.49%

## Cc1cc(CO)c2cccc(NC(=O)C3CCC(N)CC3)c2n1 (stereo not drawn)
PRVABC59, Concentration 49.95 uM, Number of replicates 2.0, Standard deviation 0.4998117214705663 %
  inhibition: 93.2%
PRVABC59, Concentration 99.9 uM, Number of replicates 2.0, Standard deviation 0.37327676699721984 %
  inhibition: 95.4%

## Cc1cc(CO)c2cccc(NC(=O)C3CC(N)C3)c2n1 (stereo not drawn)
PRVABC59, Concentration 49.95 uM, Number of replicates 2.0, Standard deviation 0.17303270644971713 %
  inhibition: 56.1%
PRVABC59, Concentration 99.9 uM, Number of replicates 2.0, Standard deviation 0.6659229038704304 %
  inhibition: 84.7%

— ChEMBL document CHEMBL5606458, “ASAP - ZIKV NS2B-NS3 protease fluorescence single point” (2024)
